In PubChem BioAssay AID1159580 (chemical genetic matrix, 2015):
The whole screen tested about 5,500 compounds, of which about 2,000 (36%) were called active. Not shown: some 18% with an inconclusive outcome. Some of the results follow. Unmarked numbers belong to inactive results. Cut-off read from the data, not from the text of the source: active = normalized growth mostly below about 0.91 (no sharp cut-off); inconclusive = no clear call, values can overlap the other calls; inactive = mostly above about 0.92.

Assay: chemical genetic growth profiling, strain panel (AID 1159580);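 note: tested at 20 µM; growth read once vehicle control cultures reached saturation at 30 °C; 1 = growth at the plate median or of vehicle wells; lower values mean less growth of the strain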
Conditions: growth OD
[1] = S. cerevisiae deletion strains, locus YBR021W, strain FUR4, stronger effect = lower value
[2] = S. cerevisiae deletion strains, locus YBR229C, strain ROT2, stronger effect = lower value
[3] = S. cerevisiae deletion strains, locus YCL029C, strain bik1, stronger effect = lower value
[4] = S. cerevisiae deletion strains, locus YDL035C, strain GPR1, stronger effect = lower value
[5] = S. cerevisiae deletion strains, locus YDL074C, strain BRE1, stronger effect = lower value
[6] = S. cerevisiae deletion strains, locus YDL101C, strain DUN1, stronger effect = lower value
[7] = S. cerevisiae deletion strains, locus YDL134C, strain PPH21, stronger effect = lower value
[8] = S. cerevisiae deletion strains, locus YDL185W, strain tfp1, stronger effect = lower value
[9] = S. cerevisiae deletion strains, locus YDL192W, strain arf1, stronger effect = lower value
[10] = S. cerevisiae deletion strains, locus YDR101C, strain arx1, stronger effect = lower value
[11] = S. cerevisiae deletion strains, locus YDR162C, strain NBP2, stronger effect = lower value
[12] = S. cerevisiae deletion strains, locus YDR318W, strain mcm21, stronger effect = lower value
[13] = S. cerevisiae deletion strains, locus YDR388W, stronger effect = lower value
[14] = S. cerevisiae deletion strains, locus YDR502C, strain sam2, stronger effect = lower value
[15] = S. cerevisiae deletion strains, locus YEL061C, strain CIN8, stronger effect = lower value
[16] = S. cerevisiae deletion strains, locus YER110C, stronger effect = lower value
[17] = S. cerevisiae deletion strains, locus YER155C, strain BEM2, stronger effect = lower value
[18] = S. cerevisiae deletion strains, locus YER167W, strain BCK2, stronger effect = lower value
[19] = S. cerevisiae deletion strains, locus YGL078C, strain dbp3, stronger effect = lower value
[20] = S. cerevisiae deletion strains, locus YGL086W, strain mad1, stronger effect = lower value
[21] = S. cerevisiae deletion strains, locus YGL248W, strain PDE1, stronger effect = lower value
[22] = S. cerevisiae deletion strains, locus YGR135W, strain pre9, stronger effect = lower value
[23] = S. cerevisiae deletion strains, locus YGR252W, strain gcn5, stronger effect = lower value
[24] = S. cerevisiae deletion strains, locus YHR079C, strain IRE1 (second series), stronger effect = lower value
[25] = S. cerevisiae deletion strains, locus YHR094C, strain hxt1, stronger effect = lower value
[26] = S. cerevisiae deletion strains, locus YHR129C, strain ARP1, stronger effect = lower value
[27] = S. cerevisiae deletion strains, locus YHR200W, strain rpn10, stronger effect = lower value
[28] = S. cerevisiae deletion strains, locus YIL066C, strain RNR3, stronger effect = lower value
[29] = S. cerevisiae deletion strains, locus YIL073C, strain SPO22, stronger effect = lower value
[30] = S. cerevisiae deletion strains, locus YIL125W, strain kgd1, stronger effect = lower value
[31] = S. cerevisiae deletion strains, locus YIR030C, strain dcg1, stronger effect = lower value
[32] = S. cerevisiae deletion strains, locus YJL095W, strain BCK1, stronger effect = lower value
[33] = S. cerevisiae deletion strains, locus YJL134W, strain LCB3, stronger effect = lower value
[34] = S. cerevisiae deletion strains, locus YJL168C, strain set2, stronger effect = lower value
[35] = S. cerevisiae deletion strains, locus YJL187C, strain SWE1 (second series), stronger effect = lower value
[36] = S. cerevisiae deletion strains, locus YJR075W, strain HOC1, stronger effect = lower value
[37] = S. cerevisiae deletion strains, locus YKL068W, stronger effect = lower value
[38] = S. cerevisiae deletion strains, locus YKL085W, strain MDH1 (second series), stronger effect = lower value
[39] = S. cerevisiae deletion strains, locus YKL085W, strain MDH1, stronger effect = lower value
[40] = S. cerevisiae deletion strains, locus YKR001C, strain vps1, stronger effect = lower value
[41] = S. cerevisiae deletion strains, locus YLR039C, strain RIC1, stronger effect = lower value
[42] = S. cerevisiae deletion strains, locus YLR058C, strain SHM2, stronger effect = lower value
[43] = S. cerevisiae deletion strains, locus YLR102C, strain apc9, stronger effect = lower value
[44] = S. cerevisiae deletion strains, locus YLR268W, strain sec22, stronger effect = lower value
[45] = S. cerevisiae deletion strains, locus YLR330W, strain CHS5, stronger effect = lower value
[46] = S. cerevisiae deletion strains, locus YLR371W, strain rom2, stronger effect = lower value
[47] = S. cerevisiae deletion strains, locus YLR418C, strain cdc73, stronger effect = lower value
[48] = S. cerevisiae deletion strains, locus YML016C, strain PPZ1, stronger effect = lower value
[49] = S. cerevisiae deletion strains, locus YML032C, strain rad52, stronger effect = lower value
[50] = S. cerevisiae deletion strains, locus YML124C, strain tub3, stronger effect = lower value
[51] = S. cerevisiae deletion strains, locus YMR078C, strain ctf18, stronger effect = lower value
[52] = S. cerevisiae deletion strains, locus YMR223W, strain ubp8, stronger effect = lower value
[53] = S. cerevisiae deletion strains, locus YMR263W, strain SAP30, stronger effect = lower value
[54] = S. cerevisiae deletion strains, locus YMR307W, strain GAS1, stronger effect = lower value
[55] = S. cerevisiae deletion strains, locus YNL067W, strain RPL9B, stronger effect = lower value
[56] = S. cerevisiae deletion strains, locus YNL233W, strain BNI4, stronger effect = lower value
[57] = S. cerevisiae deletion strains, locus YNL250W, strain rad50, stronger effect = lower value
[58] = S. cerevisiae deletion strains, locus YNL271C, strain bni1, stronger effect = lower value
[59] = S. cerevisiae deletion strains, locus YNL298W, strain CLA4, stronger effect = lower value
[60] = S. cerevisiae deletion strains, locus YNL307C, strain MCK1, stronger effect = lower value
[61] = S. cerevisiae deletion strains, locus YNR052C, strain pop2, stronger effect = lower value
[62] = S. cerevisiae deletion strains, locus YOL006C, strain TOP1, stronger effect = lower value
[63] = S. cerevisiae deletion strains, locus YOL012C, strain htz1
[64] = S. cerevisiae deletion strains, locus YOL147C, strain pex11, stronger effect = lower value
[65] = S. cerevisiae deletion strains, locus YOR061W, strain CKA2, stronger effect = lower value
[66] = S. cerevisiae deletion strains, locus YOR069W, strain VPS5, stronger effect = lower value
[67] = S. cerevisiae deletion strains, locus YOR136W, strain idh2, stronger effect = lower value
[68] = S. cerevisiae deletion strains, locus YOR144C, strain elg1, stronger effect = lower value
[69] = S. cerevisiae deletion strains, locus YOR184W, strain ser1, stronger effect = lower value
[70] = S. cerevisiae deletion strains, locus YOR316C, strain cot1, stronger effect = lower value
[71] = S. cerevisiae deletion strains, locus YPR119W, strain clb2, stronger effect = lower value
[72] = S. cerevisiae deletion strains, locus YPR141C, strain kar3, stronger effect = lower value
[73] = S. cerevisiae deletion strains, locus YPR163C, strain tif3, stronger effect = lower value
[74] = S. cerevisiae deletion strains, locus YPR167C, strain met16, stronger effect = lower value
[75] = S. cerevisiae deletion strains, strain wtn01, stronger effect = lower value
[76] = S. cerevisiae strains, strain wild type, stronger effect = lower value

COc1cc2c(cc1OC)C1C(=O)c3c(OC)cc4c(c3OC1CO2)CCC(C)(C)O4 (configuration not stated)
normalized growth (S. cerevisiae deletion strains, locus YAL013W, strain DEP1, stronger effect = lower value): 1.01
normalized growth [1]: 1.02
normalized growth [2]: 1.02
normalized growth [3]: 0.987
normalized growth [4]: 1
normalized growth [5]: 1.03
normalized growth [6]: 1.03
normalized growth [7]: 1.02
normalized growth [8]: 0.988
normalized growth [9]: 0.983
normalized growth [10]: 0.984
normalized growth (S. cerevisiae deletion strains, locus YDR150W, strain NUM1, stronger effect = lower value): 1.02
normalized growth [11]: 1.06
normalized growth [12]: 0.988
normalized growth [13]: 0.99
normalized growth [14]: 0.997
normalized growth [15]: 1.01
normalized growth [16]: 0.985
normalized growth [17]: 1.02
normalized growth [18]: 1.01
normalized growth [19]: 0.981
normalized growth [20]: 0.975
normalized growth [21]: 1.02
normalized growth (S. cerevisiae deletion strains, locus YGR078C, strain PAC10, stronger effect = lower value): 1.03
normalized growth [22]: 1.01
normalized growth (S. cerevisiae deletion strains, locus YGR229C, strain SMI1, stronger effect = lower value): 1.01
normalized growth [23]: 0.948
normalized growth (S. cerevisiae deletion strains, locus YHR030C, strain SLT2, stronger effect = lower value): 1.01
normalized growth [24]: 0.988
normalized growth [25]: 0.987
normalized growth [26]: 1.01
normalized growth [27]: 0.993
normalized growth [28]: 1.02
normalized growth [29]: 0.948
normalized growth [30]: 0.983
normalized growth [31]: 0.985
normalized growth [32]: 1.01
normalized growth [33]: 1.01
normalized growth [34]: 0.979
normalized growth [35]: 1.02
normalized growth (S. cerevisiae deletion strains, locus YJR043C, strain POL32, stronger effect = lower value): 1
normalized growth [36]: 1.01
normalized growth (S. cerevisiae deletion strains, locus YKL009W, strain mrt4, stronger effect = lower value): 0.999
normalized growth [37]: 0.983
normalized growth [38]: 0.978
normalized growth [39]: 0.978
normalized growth (S. cerevisiae deletion strains, locus YKL190W, strain CNB1, stronger effect = lower value): 1.02
normalized growth [40]: 0.961
normalized growth [41]: 0.964
normalized growth [42]: 1.02
normalized growth [43]: 0.992
normalized growth (S. cerevisiae deletion strains, locus YLR262C, strain YPT6, stronger effect = lower value): 0.994
normalized growth [44]: 0.972
normalized growth [45]: 1.01
normalized growth (S. cerevisiae deletion strains, locus YLR342W, strain FKS1 (second series), stronger effect = lower value): 0.981
normalized growth [46]: 0.988
normalized growth [47]: 1
normalized growth [48]: 1.02
normalized growth [49]: 0.966
normalized growth [50]: 0.99
normalized growth [51]: 0.979
normalized growth [52]: 0.973
normalized growth [53]: 1.03
normalized growth [54]: 0.99
normalized growth [55]: 1.03
normalized growth (S. cerevisiae deletion strains, locus YNL128W, strain TEP1, stronger effect = lower value): 1.02
normalized growth (S. cerevisiae deletion strains, locus YNL153C, strain GIM3, stronger effect = lower value): 1.03
normalized growth [56]: 1.04
normalized growth [57]: 0.968
normalized growth [58]: 0.981
normalized growth [59]: 1
normalized growth [60]: 0.969
normalized growth (S. cerevisiae deletion strains, locus YNL322C, strain KRE1, stronger effect = lower value): 1.02
normalized growth [61]: 0.976
normalized growth [62]: 1.04
normalized growth [63]: 0.96
normalized growth [64]: 0.988
normalized growth [65]: 1.02
normalized growth [66]: 1.01
normalized growth [67]: 0.981
normalized growth [68]: 0.994
normalized growth [69]: 0.95
normalized growth [70]: 0.98
normalized growth (S. cerevisiae deletion strains, locus YPL055C, strain LGE1, stronger effect = lower value): 1.05
normalized growth (S. cerevisiae deletion strains, locus YPL241C, strain CIN2, stronger effect = lower value): 1.01
normalized growth [71]: 0.983
normalized growth [72]: 0.966
normalized growth [73]: 0.976
normalized growth [74]: 0.983
normalized growth [75]: 0.997
normalized growth [76]: 1

COc1cc2c(cc1OC)C1C(=O)c3c(O)cc4c(c3OC1CO2)C=CC(C)(C)O4 (configuration not stated)
normalized growth [1]: 1.01
normalized growth [2]: 1
normalized growth [3]: 1.01
normalized growth [4]: 0.965
normalized growth [5]: 0.962
normalized growth [6]: 1.01
normalized growth [7]: 0.985
normalized growth [8]: 1.01
normalized growth [9]: 0.98
normalized growth [10]: 1.02
normalized growth [11]: 1
normalized growth [12]: 0.995
normalized growth [13]: 1
normalized growth [14]: 1.03
normalized growth [15]: 0.989
normalized growth [16]: 1.02
normalized growth [17]: 1.02
normalized growth [18]: 1
normalized growth [19]: 1.03
normalized growth [20]: 1.02
normalized growth [21]: 1.01
normalized growth [22]: 1.06
normalized growth [23]: 1.03
normalized growth [24]: 1.01
normalized growth [25]: 1.02
normalized growth [26]: 0.991
normalized growth [27]: 1.01
normalized growth [28]: 0.981
normalized growth [29]: 1.08
normalized growth [30]: 1.02
normalized growth [31]: 1.03
normalized growth [32]: 1.01
normalized growth [33]: 0.998
normalized growth [34]: 1
normalized growth [35]: 0.997
normalized growth [36]: 0.999
normalized growth [37]: 1.01
normalized growth [38]: 1.01
normalized growth [39]: 1.01
normalized growth [40]: 0.718 (active)
normalized growth [41]: 0.871
normalized growth [42]: 0.977
normalized growth [43]: 1.02
normalized growth [44]: 1.01
normalized growth [45]: 0.987
normalized growth [46]: 1.02
normalized growth [47]: 0.988
normalized growth [48]: 1.01
normalized growth [49]: 1.02
normalized growth [50]: 1.03
normalized growth [51]: 1.03
normalized growth [52]: 1.01
normalized growth [53]: 1.01
normalized growth [54]: 0.949
normalized growth [55]: 1.01
normalized growth [56]: 1.01
normalized growth [57]: 1.05
normalized growth [58]: 1.03
normalized growth [59]: 1.01
normalized growth [60]: 1.02
normalized growth [61]: 1.03
normalized growth [62]: 0.933
normalized growth [63]: 1.33
normalized growth [64]: 0.999
normalized growth [65]: 0.987
normalized growth [66]: 1.01
normalized growth [67]: 1
normalized growth [68]: 1.01
normalized growth [69]: 1.01
normalized growth [70]: 1.01
normalized growth [71]: 1.03
normalized growth [72]: 1.03
normalized growth [73]: 1
normalized growth [74]: 1.03
normalized growth [75]: 1.01
normalized growth [76]: 0.932
